# Pf Dd2 inh: blocks growth of Plasmodium falciparum Dd2 parasites; activity change, % at 10 µM; P. falciparum Dd2 growth, SYBR Green, 72 h; hits give low values; actives 2.3% (n = 94,000); AID 1159554; in the data active = activity change below about -80%
# C diff growth: blocks growth of Clostridium difficile; actives 0.25% (n = 86,000); Clostridium difficile clinical isolate growth, OD600, 24 h; hits give low values; AID 1259249; growth activity, negative = inhibition, % at 16 µg/mL (by protocol);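 active = mean growth activity at or below -80% and every replicate also at or below -80%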;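 also: 0% = DMSO wells and -100% = levofloxacin 16 µg/mL wells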
# Starred values were filed as active, the others as inactive; u = inconclusive; x = no result shown; ! = not active in a repeat. This is a sample that favours compounds with a hit; in the whole collection about 2.3% have one here.
SMILES,Pf Dd2 inh,C diff growth
C[C@@H]1CCCCO[C@H](CN(C)Cc2ccc(C(F)(F)F)cc2)[C@H](C)CN([C@@H](C)CO)C(=O)c2cc(NS(C)(=O)=O)ccc2O1,-33,-8
COc1ccc2c3c(n(C)c2c1)[C@H](CO)NCC31CN(Cc2ccc(F)cc2)C1,-84*,75
COc1ccc(NC(=O)Nc2ccc3c(c2)CC(=O)N([C@H](C)CO)C[C@@H](C)[C@@H](CN(C)C(=O)Nc2ccc(C(F)(F)F)cc2)O3)cc1,21,-3
N#C[C@H]1[C@@H](c2ccc(C#CC3CCCC3)cc2)[C@@H](CO)N1S(=O)(=O)Cc1ccccc1,-89*,-13
Cc1ccc(S(=O)(=O)N(C)C[C@H]2OCCCC[C@@H](C)Oc3ccc(NC(=O)C4CCCCC4)cc3C(=O)N([C@@H](C)CO)C[C@H]2C)cc1,-57,-4
C[C@@H]1CN([C@H](C)CO)C(=O)c2cc(C3=CCCC3)cnc2O[C@H]1CN(C)C(=O)CN1CCOCC1,18,3
N#C[C@@H]1[C@@H](c2ccc(C#Cc3ccccc3F)cc2)[C@H](CO)N1C(=O)C1CCC1,-44,9
CCCC(=O)N1CC2(CN(C(=O)Nc3cccc(F)c3)C2)c2c(n(C)c3cc(OC)ccc23)[C@H]1CO,-82*,8
C[C@@H]1CN([C@@H](C)CO)C(=O)c2cc(-c3ccccc3)cnc2O[C@@H]1CN(C)C(=O)c1cccc(F)c1,-5,3
COc1ccc2c3c(n(C)c2c1)[C@@H](CO)NCC31CCN(Cc2ccncc2)CC1,-69,8
C[C@@H]1CCCCO[C@H](CN(C)S(=O)(=O)c2ccc(Cl)cc2)[C@@H](C)CN([C@@H](C)CO)C(=O)c2cc(NC(=O)Nc3ccc4c(c3)OCO4)ccc2O1,-83*,-1
Cc1cccc(S(=O)(=O)N2C[C@@H](O)COC[C@H]3O[C@H](CC(=O)NCc4ccc5c(c4)OCO5)CC[C@@H]32)c1,-21,x
Cc1cccc(-c2ccc(C3[C@@H]4CN(C(=O)Nc5ccc(F)cc5)C[C@H]3N4)cc2)c1 (stereo partly specified),-13,-91*!
C[C@@H]1CCCCO[C@H](CN(C)S(=O)(=O)c2cn(C)cn2)[C@H](C)CN([C@@H](C)CO)C(=O)c2cc(NC(=O)Nc3ccccc3)ccc2O1,-56,-3
C[C@@H]1CN([C@H](C)CO)C(=O)c2cc(NS(C)(=O)=O)ccc2O[C@@H](C)CCCCO[C@H]1CN(C)Cc1ccc(Cl)c(Cl)c1,-52,2
C[C@@H]1CN([C@@H](C)CO)C(=O)c2cc(NS(C)(=O)=O)ccc2O[C@H]1CN(C)Cc1ccc(C(=O)O)cc1,40,x
CC(C)(O)C#Cc1ccc([C@H]2[C@@H](CO)N3CCCCN(C(=O)c4ccc(F)cc4)C[C@H]23)cc1,-69,-1
Cc1noc(C)c1S(=O)(=O)Nc1ccc2c(c1)C(=O)N([C@H](C)CO)C[C@@H](C)[C@@H](CN(C)S(=O)(=O)c1ccc(Cl)cc1)OCCCC[C@@H](C)O2,u,9
C[C@@H]1CCCCO[C@@H](CN(C)Cc2ccc(Cl)c(Cl)c2)[C@@H](C)CN([C@H](C)CO)C(=O)c2cc(NC(=O)Nc3ccc(F)cc3)ccc2O1,13,x
COc1ccc(S(=O)(=O)N(C)C[C@H]2OCCCC[C@H](C)Oc3ccc(NS(=O)(=O)c4ccc(Cl)cc4)cc3C(=O)N([C@H](C)CO)C[C@@H]2C)cc1,-87*,2
Cc1ccc(S(=O)(=O)N[C@@H]2C=C[C@H](CC(=O)N3CCc4ccccc4C3)O[C@H]2CO)cc1,4,-1
O=S(=O)(c1ccccc1)N1C[C@@H]2N[C@H](C1)C2c1ccc(-c2ccc(F)cc2)cc1 (stereo partly specified),-84*!,9
C[C@@H]1CN([C@H](C)CO)C(=O)c2cccc(NS(=O)(=O)c3ccccc3)c2O[C@H]1CN(C)Cc1ccc(Oc2ccccc2)cc1,-86*,15
COCC(=O)N1CC[C@@H]2[C@@H](CO)N(C)c3ccc(-c4ccccc4)cc3[C@@H]21,-37,-2
O=C(Nc1ccc(F)cc1)N1CCCCN2[C@H](C1)[C@H](c1ccc(C#Cc3ccccc3)cc1)[C@@H]2CO,-89*,-4
SMILES,Pf Dd2 inh,C diff growth
C[C@H]1CN([C@@H](C)CO)C(=O)c2cccc(NC(=O)CCCCCC(=O)Nc3ccccc3N)c2O[C@H]1CN(C)CC1CCCCC1,-83*,-3
CCC(=O)N1[C@H](C(=O)NCc2ccc(F)cc2)[C@@H](CO)[C@@H]2Cn3c(cccc3=O)[C@@H]21,x,1
C[C@@H]1CN([C@@H](C)CO)C(=O)c2c(c3ccccc3n2C)-c2ccccc2CO[C@@H]1CN(C)Cc1ccc2c(c1)OCO2,-83*,18
COc1ccc(S(=O)(=O)Nc2ccc3c(c2)C(=O)N([C@@H](C)CO)C[C@H](C)[C@@H](CN(C)Cc2ccc(Cl)c(Cl)c2)OCCCC[C@@H](C)O3)cc1,-91*,-5
C[C@@H]1CN([C@H](C)CO)S(=O)(=O)c2ccc(C3=CCCCC3)cc2O[C@@H]1CN(C)S(C)(=O)=O,59,-9
C[C@H]1CN([C@@H](C)CO)C(=O)Cc2cc(NC(=O)Cn3cnnn3)ccc2O[C@@H]1CN(C)C(=O)NC1CCCCC1,8,0
COc1ccc(CN2CC3(CN(Cc4ccccc4OC)C3)c3c([nH]c4cc(OC)ccc34)[C@H]2CO)cc1,-66,7
O=C(c1cnccn1)N1CC(=O)N2[C@@H](CO)[C@@H](c3ccc(C#CCc4ccccc4)cc3)[C@@H]2C1,-83*,-10
C[C@@H]1CCCCO[C@H](CN(C)C(=O)Cc2ccccc2)[C@H](C)CN([C@@H](C)CO)C(=O)c2cc(NC(=O)Nc3ccc(C(F)(F)F)cc3)ccc2O1,-70,2
O=C(Nc1ccccc1)N1C[C@@H]2N[C@H](C1)C2c1ccc(-c2cccnc2)cc1 (stereo partly specified),-9,-5
C[C@H]1CN([C@@H](C)CO)C(=O)Cc2cc(NC(=O)Cc3ccccc3)ccc2O[C@@H]1CN(C)C(=O)Nc1ccc2c(c1)OCO2,-19,1
C[C@@H]1CCCCO[C@H](CN(C)S(=O)(=O)c2ccccc2)[C@@H](C)CN([C@@H](C)CO)C(=O)c2cc(NC(=O)C3CCCCC3)ccc2O1,-80*,-2
CCC(=O)Nc1ccc2c(c1)C(=O)N(C)[C@@H]1CC[C@@H](CC(=O)NCCCN(C)C)O[C@H]1CO2,-20,-9
CN1C(=O)c2cc(NC(=O)c3cc(F)cc(F)c3)ccc2OC[C@@H]2O[C@H](CC(=O)O)CC[C@@H]21,-16,-6
C[C@@H]1CCCCO[C@H](CN(C)Cc2ccc(Cl)c(Cl)c2)[C@H](C)CN([C@@H](C)CO)C(=O)c2cc(NC(=O)Nc3ccccc3)ccc2O1,-85*,8
C[C@@H]1CCCCO[C@H](CN(C)S(=O)(=O)c2ccccc2)[C@H](C)CN([C@@H](C)CO)C(=O)c2cc(NC(=O)C3CCCCC3)ccc2O1,-73,-3
CO[C@@H]1CN(C)C(=O)c2cc(NC(=O)Nc3ccc(Cl)cc3)ccc2OC[C@H](C)NC[C@H]1C,-7,0
C[C@@H]1CN([C@H](C)CO)C(=O)c2cccc(NC(=O)c3nc4ccccc4s3)c2O[C@@H]1CN(C)Cc1ccc(C(=O)Nc2ccccc2N)cc1,-88*,x
N#C[C@H]1[C@H](c2ccc(C#CC3CC3)cc2)[C@@H](CO)N1S(=O)(=O)c1ccccc1,-58,4
C[C@H](CO)N1C[C@H](C)[C@H](CN(C)Cc2ccc(C(=O)Nc3ccccc3N)cc2)Oc2c(NC(=O)C3CCCCC3)cccc2C1=O,u,-2
